Results on 5 compounds are retold here after PubChem BioAssay.

Records with an inconclusive call do not appear. The source made the active and inactive calls.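 How the source made its calls, unless noted: active means viability loss from added drug above about 55%, and viability with drug at most 40%, in both replicates (limit read from the data, passing the limit was not always enough); inconclusive means both conditions met in only one replicate; inactive means neither replicate meets both conditions.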

A short description of assay [1]: reducers of endogenous Her2 protein level, primary screen, SKBR3 breast tumor cells, AlphaScreen, ATP viability (AID 461;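 active means Her2 level under about 52% in both replicate screens, with viability over 70% of control, limit read from the data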;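 on Her2 level: lower value means less Her2 protein in the cells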;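 on viability: percent of carrier control wells set as 100% viability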). The note with it: 18-24 h, measured here: SKBR3 viability, ATP luminescence, at 10 µM.
For assay [2], the target named is Receptor tyrosine-protein kinase erbB-2 (Homo sapiens) (UniProt P04626). The assay is described as above. The note with it: 18-24 h, at 10 µM, stronger effect = lower value.
Assay [3] is described as follows: SK-BR-3 cell growth inhibitors, pilot screen, 24 h, human (AID 572;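 active means viability at or below 10% of carrier control in both of two separate runs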;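 further: compound exposure lasted between 18 and 24 h rather than exactly 24 h; 100% = carrier-treated control wells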). The note with it: SK-BR-3 viability, CellTiter-Glo luminescence, at 10 µM, stronger effect = lower value. In general terms: Cellular ATP, detected with luciferase, serves as a proxy for viable cell number.
The nature of assay [4]: HUVEC growth inhibition – cell-based, human, primary screen (AID 575;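 active means viability at or below 30% in both replicate assays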;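 further: 100% = median of untreated cell wells with 0.1% DMSO on each plate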). The note with it: HUVEC proliferation, CellTiter-Glo luminescence, 72 h; at 10 µM; stronger effect = lower value.
Assay [5] in a line: growth inhibitors of H69AR lung tumor, primary screen, human, duplicate replicates (AID 580;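 active means viability at or under a set limit in both replicates, limit being median viability minus 3 SD, cut at about 48% in these data, passing the limit was not always enough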;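 further: 100% = mean luminescence of untreated wells and 0% = no signal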). The note with it: H69AR lung tumor cells viability, ATP luminescence, 72 h; at 10 µM; stronger effect = lower value.
The nature of assay [6]: reversal of MRP1-mediated doxorubicin resistance, pilot screen, H69AR cells, doxorubicin co-treatment (AID 601). To be noted: CellTiter-Glo, 72 h, at 10 µM; for differential viability (reversal): stronger effect = higher value.
Assay [7] in a line: 384-well plate pilot, post-Golgi transport modulator project, inhibition of yeast transport mutant growth (AID 636; in the data active means inhibition above about 31%). To be noted: absorbance 615 nm, about 18 h, stronger effect = higher value.
Assay [8] can be described thus: growth suppression of yeast trafficking mutant, preliminary HTS, modulators of trafficking downstream of Golgi apparatus project, 1536-format plate, OD 615 nm (AID 637; in the data active means inhibition above about 30%). To be noted: yeast transport mutant growth, absorbance 615 nm, 18 h; stronger effect = higher value.
Assay [9] in a line: OD615 S. cerevisiae growth inhibition, permissive medium, pilot counter-assay, permissive growth control for S. cerevisiae lifespan shortening project (AID 705;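 active means growth inhibition above 25% in both replicates, a cutoff set 3 SD above the mean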). The note with it: OD615, 24 h, at 10 µM, stronger effect = higher value.
Assay [10] is described as follows: Restrictive medium S. cerevisiae growth inhibition, OD615, pilot screen of yeast lifespan reduction project, restrictive growth control (AID 706;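 active means growth inhibition above a set limit, 3 SD over mean compound inhibition, in both replicates, cut at about 43% in these data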;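 further: modified DeaD lifespan yeast strain shifted to restrictive glucose medium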). The note with it: OD615, 48 h, at 10 µM, stronger effect = higher value.
The nature of assay [11]: viability gain of MRP-1-high H69AR cells under doxorubicin, pilot screen, MRP-1 activator project, CellTiter-Glo, duplicate (AID 807;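 active means viability increase at or above a cutoff of the median across tested compounds plus 3 SD, cut at about 8.5% in these data, passing the limit was not always enough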;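 further: compound pretreatment 18-22 h then 72 h combined with doxorubicin; 0% = doxorubicin alone and 100% = vehicle without doxorubicin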). The note with it: H69AR viability with doxorubicin, CellTiter-Glo luminescence; at 10 µM; stronger effect = higher value.
The nature of assay [12]: growth suppression of beta-catenin knockout HCT116, pilot screen, human colon tumor cells (AID 823;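 active means cell viability at or below a set limit in both duplicate runs, the limit being the all-compound median minus 4 SD, cut at about 23% in these data, passing the limit was not always enough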;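 further: 0% = wells killed by 20 µM Hyamine and 100% = untreated DMSO cell wells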). The note with it: CellTiter-Glo, 60 h, at 10 µM, stronger effect = lower value.
Assay [13] can be described thus: growth suppression of PTEN-deleted HCT116, pilot screen, cell-based, HCT116 clonal line, CellTiter-Glo (AID 824;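 active means viability at or below 27.92% in each of two runs, the all-compound median minus 4 SD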;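 further: 0% = 20 µM Hyamine control and 100% = vehicle cell control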). The note with it: 60 h, at 10 µM, stronger effect = lower value.
The nature of assay [14]: inhibitors of the yeast RAM network, pilot screen, dse1pr::URA3 reporter, 5-FOA selection (AID 869;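 active means inhibition over a set limit, the all-compound mean plus 3 SD, in both replicate runs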;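 further: 0% = DMSO wells with no growth and 100% = 10 µM 1-NA-PP1 with full growth; RAM network block rescues cells from 5-FOA so hits raise OD615 growth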). The note with it: S. cerevisiae dse1pr::URA3 5-FOA growth, OD615, 2 d; at 10 µM; stronger effect = higher value; strain carries analog-sensitive mutant Cbk1 kinase.
Assay [15] can be described thus: RAM signaling pathway blockade in yeast – S. cerevisiae, Pdr1DBD-CYC8 efflux-inhibited sensitized strain, primary screen (AID 1298;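 active means RAM network inhibition above 8.4% in each of two replicates, 3 SD over the compound average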;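 further: 0% = DMSO untreated cells without growth and 100% = 10 µM 1-NA-PP1 full growth; higher means more yeast growth rescued from 5-FOA killing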). To be noted: S. cerevisiae cbk1-as DSE1-URA3 strain, 5-FOA growth OD615, 2 d; at 50 µM; stronger effect = higher value.
[16] abbreviates: H69AR cells + 2 uM doxorubicin, measured here: viability with 2 uM doxorubicin, stronger effect = lower value.
The mark [17] stands for this setting: H69AR cells, compound alone cytotoxicity.

Chain of Receptor tyrosine-protein kinase erbB-2 (Homo sapiens) (P04626 whole entry, looked up): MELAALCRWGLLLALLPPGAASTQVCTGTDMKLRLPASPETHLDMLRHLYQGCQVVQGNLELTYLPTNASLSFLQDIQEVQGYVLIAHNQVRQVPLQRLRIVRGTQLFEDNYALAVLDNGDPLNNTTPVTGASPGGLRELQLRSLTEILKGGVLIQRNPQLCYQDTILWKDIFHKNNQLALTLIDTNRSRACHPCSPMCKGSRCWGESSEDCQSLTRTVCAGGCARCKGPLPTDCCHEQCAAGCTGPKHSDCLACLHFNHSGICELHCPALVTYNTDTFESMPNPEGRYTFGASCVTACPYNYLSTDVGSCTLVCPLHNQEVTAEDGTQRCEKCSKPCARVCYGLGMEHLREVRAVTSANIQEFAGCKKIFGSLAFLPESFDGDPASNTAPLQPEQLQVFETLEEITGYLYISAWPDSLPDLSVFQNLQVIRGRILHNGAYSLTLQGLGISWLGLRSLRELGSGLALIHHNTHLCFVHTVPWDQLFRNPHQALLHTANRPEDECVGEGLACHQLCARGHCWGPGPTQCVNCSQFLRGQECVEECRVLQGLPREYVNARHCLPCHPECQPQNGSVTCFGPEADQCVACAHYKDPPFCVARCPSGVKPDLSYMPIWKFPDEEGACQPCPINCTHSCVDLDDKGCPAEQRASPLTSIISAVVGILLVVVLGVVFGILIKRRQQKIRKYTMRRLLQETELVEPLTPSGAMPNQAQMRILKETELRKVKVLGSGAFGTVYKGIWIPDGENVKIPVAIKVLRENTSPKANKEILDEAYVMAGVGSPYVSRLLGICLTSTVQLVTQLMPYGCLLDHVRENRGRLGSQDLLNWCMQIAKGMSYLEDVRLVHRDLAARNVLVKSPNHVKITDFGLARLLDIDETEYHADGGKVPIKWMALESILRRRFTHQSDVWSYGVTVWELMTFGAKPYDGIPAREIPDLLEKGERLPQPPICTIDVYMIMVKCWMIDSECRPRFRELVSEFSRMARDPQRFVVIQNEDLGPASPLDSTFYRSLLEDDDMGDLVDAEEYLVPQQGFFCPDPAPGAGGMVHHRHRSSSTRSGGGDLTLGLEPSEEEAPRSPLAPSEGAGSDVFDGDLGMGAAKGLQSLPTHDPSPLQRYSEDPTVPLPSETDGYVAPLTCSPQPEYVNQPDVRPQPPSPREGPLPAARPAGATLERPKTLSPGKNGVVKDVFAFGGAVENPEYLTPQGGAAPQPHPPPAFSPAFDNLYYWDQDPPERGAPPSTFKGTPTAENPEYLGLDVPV

Usually viability stands for a read-out of living cells in per cent, often relative to untreated cells. Broadly, the inhibition is the relative decrease from the control value, in per cent. Regarding `Cn1c(=O)c(=O)n(C)c2cc(S(=O)(=O)CCC(=O)N3CCOCC3)ccc21`, the viability in [1] was 88.5%; in assay [3] it was 88.5% (inactive); in assay [4], 106% (inactive); in [5] it was 95% (inactive); in assay [6] (setting [16]), 102%; in assay [6] (setting [17]), 95%. Further, the values for the viability in assay [12] and in assay [13] were 103% (inactive) and 102% (inactive), respectively. In assay [2], the Her2 level was 84% (inactive). Besides, the differential viability (reversal) in [6] (H69AR cells + 2 uM doxorubicin) is -6.71% (inactive). In addition, the inhibition in assay [7] was -0.4% (inactive); in assay [8], 12.5% (inactive); in [14] it was 0.99% (inactive). Also, the values for the growth inhibition in assay [9] and in assay [10] were -2.16% (inactive) and -4.52% (inactive), respectively. The viability increase in assay [11] is -2.26% (inactive). In [15], the RAM network inhibition was 6.32% (inactive).
Regarding `CCOC(=O)C(CC)(CCC(=O)O)c1csc(N)n1` (stereo not given), the viability in assay [1] is 99%; in assay [3], 99% (inactive); in assay [4], 101% (inactive); in assay [5], 102% (inactive); in [6] (setting [16]), 94.2%; in assay [6] (setting [17]), 102%. Moreover, the viability in [12] was 96.8% (inactive); in assay [13], 98.3% (inactive). Moreover, in assay [2], the Her2 level was 98.5% (inactive). In addition, in assay [6] (H69AR cells + 2 uM doxorubicin), the differential viability (reversal) is 7.83% (inactive). The inhibition is -8.4% (inactive) in [7], -2.74% (inactive) in assay [8] and 0.94% (inactive) in assay [14]. Further, the growth inhibition is -4.72% (inactive) in assay [9] and -9.94% (inactive) in assay [10]. For the same compound, the viability increase in [11] was -1.31% (inactive). The RAM network inhibition in assay [15] was -1.93% (inactive).
For `COC(=O)C1=C(C)NC2=C(C(=O)CCC2)C1c1coc2ccccc2c1=O` (stereo not given), the viability in [1] was 91%; in assay [3], 91% (inactive); in assay [4], 97.7% (inactive); in assay [5], 93% (inactive); in [6] (setting [16]), 90.9%; in [6] (setting [17]), 93%. Moreover, the figures for the viability in assay [12] and in assay [13] were 89.4% (inactive) and 90.1% (inactive), respectively. Also, the Her2 level in assay [2] was 81% (inactive). Besides, the differential viability (reversal) in [6] (H69AR cells + 2 uM doxorubicin) is 2.12% (inactive). Besides, the inhibition in assay [7] was -3.97% (inactive); in [8] it was -1.5% (inactive); in assay [14], 2.04% (inactive). For the same compound, the figures for the growth inhibition in assay [9] and in assay [10] were -7.39% (inactive) and 6.02% (inactive), respectively. The viability increase in assay [11] is -4.25% (inactive). Also, the RAM network inhibition in [15] was 1.39% (inactive).
Turning to `Cc1cc(NC(=O)COc2cccc(C)c2C)no1`, the viability in assay [1] was 96%; in assay [3], 96% (inactive); in assay [4], 94.2% (inactive); in [5] it was 108% (inactive); in assay [6] (setting [16]) it was 92.5%; in assay [6] (setting [17]), 108%. The viability is 102% (inactive) in assay [12] and 105% (inactive) in assay [13]. Besides, the Her2 level in [2] is 102% (inactive). In addition, in [6] (H69AR cells + 2 uM doxorubicin), the differential viability (reversal) is 15.6% (inactive). The inhibition in [7] is -0.53% (inactive); in assay [8], -4.26% (inactive); in assay [14], 2.08% (inactive). Also, the growth inhibition in assay [9] is -0.27% (inactive); in assay [10], 6.53% (inactive). The viability increase in assay [11] was 3.52% (inactive). Moreover, in assay [15], the RAM network inhibition is 2.68% (inactive).
For `O=C(Cn1nc(Cc2cccnc2)c2ccccc2c1=O)Nc1ccc2c(c1)OCO2`, the viability in assay [1] is 87%; in assay [3] it was 87% (inactive); in [4], 84.5% (inactive); in assay [5], 85.2% (inactive); in assay [6] (setting [16]), 76.2%; in [6] (setting [17]), 85.2%. The viability in assay [12] was 99% (inactive); in assay [13], 106% (inactive). The Her2 level in assay [2] is 96.5% (inactive). The differential viability (reversal) in assay [6] (H69AR cells + 2 uM doxorubicin) was 9.09% (inactive). For the same compound, the inhibition in assay [7] is -4.8% (inactive); in assay [8], -0.67% (inactive); in assay [14], 0.975% (inactive). Also, the growth inhibition in [9] was 0.565% (inactive); in assay [10] it was 7.93% (inactive). Also, the viability increase in [11] is 2.16% (inactive). For the same compound, the RAM network inhibition in assay [15] was 2.81% (inactive).
